From the supplement of paper PMC10849652
The full data set covers some 7,900 targets. This sample favours those with a hit. About 0.6% of all pairs of compound and target were hits.

Columns and labels:
Experiment in all cases: log2 fold change, soluble protein after heating vs DMSO (PISA); higher = thermal stabilisation; K562 cells, 10 uM, 30 min; active = over 0.2 and 3.5 SD of the protein, either way, in both replicates (recomputed)
[1] = compound: CC[C@@H]1C(=O)N(C)c2cnc(Nc3ccc(C(=O)NC4CCN(C)CC4)cc3OC)nc2N1C1CCCC1
How it was run: (§1)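 Values are thermal stability changes relative to control samples and are taken from duplicates. They are stated as log2 fold changes. Before quantification by TMTpro 16plex LC-MS/MS with equalised channel sums, K562 cells at 2×10^6 cells/mL were treated with 10 μM compound for 30 min, heated in aliquots for 3 min across 48°C-58°C, pooled, extracted in PBS with 0.5% NP-40 at 4°C, and centrifuged at 21,000xg for 90 min to give the soluble supernatant.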

volasertib = compound: CC[C@@H]1C(=O)N(C)c2cnc(Nc3ccc(C(=O)N[C@H]4CC[C@H](N5CCN(CC6CC6)CC5)CC4)cc3OC)nc2N1C(C)C [volasertib]
How it was run: as §1

[2] = compound: CC[C@H](C)N1C=C(C2=C(C=C(C=C21)C3=CN=C(C=C3)N4CCNCC4)C(=O)NCC5=C(C=C(NC5=O)C)C)C
How it was run: as §1

epoxomicin = compound: CC[C@H](C)[C@@H](C(=O)N[C@@H]([C@@H](C)O)C(=O)N[C@@H](CC(C)C)C(=O)[C@]1(CO1)C)NC(=O)[C@H]([C@@H](C)CC)N(C)C(=O)C [epoxomicin]
How it was run: as §1

[3] = compound: CCn1c(C(=O)N(C2CC2)C2CC2)cc2c3c(ncn3C)c(Nc3cc(C)n(C)n3)nc21
How it was run: as §1

[4] = compound: CCn1cc(-c2ccnc3[nH]c(-c4cccc(CN(C)C)c4)cc23)c(-c2ccc(NC(=O)N(C)C)cc2)n1
How it was run: as §1

[5] = compound: CN(C)CC(=O)Nc1ccc2[nH]c(=O)c3ccccc3c2c1
How it was run: as §1

rosiglitazone = compound: CN(CCOC1=CC=C(C=C1)C[C@H]2C(=O)NC(=O)S2)C3=CC=CC=N3 (racemic) [rosiglitazone]
How it was run: as §1

[6] = compound: CN1C2=C(C3=C1C(=O)N(N=C3)CC4=CC(=CC=C4)N)SC(=C2)S(=O)C
How it was run: as §1

[7] = compound: CN1CCC(CNc2ccc3ncc(-c4cccc(OC(F)(F)F)c4)n3n2)CC1
How it was run: as §1

saracatinib = compound: CN1CCN(CCOc2cc(OC3CCOCC3)c3c(Nc4c(Cl)ccc5c4OCO5)ncnc3c2)CC1 [saracatinib]
How it was run: as §1

sotrastaurin = compound: CN1CCN(c2nc(C3=C(c4c[nH]c5ccccc45)C(=O)NC3=O)c3ccccc3n2)CC1 [sotrastaurin]
How it was run: as §1

alvocidib = compound: CN1CC[C@H](c2c(O)cc(O)c3c(=O)cc(-c4ccccc4Cl)oc23)[C@H](O)C1 [alvocidib]
How it was run: as §1

Tubastatin A = compound: CN1CCc2c(c3ccccc3n2Cc2ccc(C(=O)NO)cc2)C1 [Tubastatin A]
How it was run: as §1

[8] = compound: CNC(=O)C1=CC=CC=C1NC2=NC(=NC=C2Cl)NC3=C(C=C(C=C3)N4CCOCC4)OC
How it was run: as §1

defactinib = compound: CNC(=O)c1ccc(Nc2ncc(C(F)(F)F)c(NCc3nccnc3N(C)S(C)(=O)=O)n2)cc1 [defactinib]
How it was run: as §1

rucaparib = compound: CNCc1ccc(-c2[nH]c3cc(F)cc4c3c2CCNC4=O)cc1 [rucaparib]
How it was run: as §1

[9] = compound: CNc1nc(-c2ccc3c(N)n[nH]c3c2)cc(N2C[C@@H](C(=O)NC3CCCCC3)CC[C@H]2C)n1
How it was run: as §1

encorafenib = compound: COC(=O)N[C@@H](C)CNc1nccc(-c2cn(C(C)C)nc2-c2cc(Cl)cc(NS(C)(=O)=O)c2F)n1 [encorafenib]
How it was run: as §1

[10] = compound: COC(=O)[C@H](CCSC)NC(=O)C1=C(C=C(C=C1)NC[C@H](CS)N)C2=CC=CC=C2
How it was run: as §1

Measured: log2 fold change

EPHX2 (UniProt P34913)
inactive: [1] 0.098 | volasertib 0.117 | [2] -0.019 | epoxomicin -0.012 | [3] -0.002 | [4] -0.032 | [5] -0.015 | rosiglitazone 0.033 | [6] 0.066 | [7] 0.091 | saracatinib -0.009 | sotrastaurin 0.172 | alvocidib -0.023 | Tubastatin A 0.003 | [8] -0.022 | defactinib -0.002 | rucaparib 0.002 | [9] 0.216 | encorafenib 0.003 | [10] -0.011

CTSH (UniProt P09668)
inactive: [1] -0.087 | volasertib -0.06 | [2] 0.008 | epoxomicin -0.022 | [3] 0.03 | [4] 0.057 | [5] 0.001 | rosiglitazone 0.004 | [6] -0.008 | saracatinib 0.101 | sotrastaurin 0.044 | alvocidib 0.038 | Tubastatin A 0.017 | [8] -0.002 | defactinib 0.018 | rucaparib -0.121 | [9] -0.03 | encorafenib 0.018 | [10] 0.02
active: [7] -0.295

FAM50A (UniProt Q14320)
inactive: [1] -0.158 | [2] 0.06 | epoxomicin 0.058 | [3] -0.022 | [4] 0.053 | [5] 0.029 | rosiglitazone 0.001 | [6] -0.07 | [7] -0.052 | saracatinib 0.11 | sotrastaurin -0.119 | alvocidib -0.064 | Tubastatin A 0.029 | [8] 0.056 | defactinib -0.203 | rucaparib -0.027 | [9] 0.08 | encorafenib 0.055 | [10] -0.023
active: volasertib -0.258

DNAAF2 (UniProt Q9NVR5)
active: [7] -0.279
inactive: [1] 0.11 | volasertib -0.113 | [2] -0.031 | epoxomicin -0.012 | [3] 0.029 | [4] 0.095 | [5] 0 | rosiglitazone -0.06 | [6] 0.042 | saracatinib 0.048 | sotrastaurin 0 | alvocidib -0.065 | Tubastatin A -0.042 | [8] 0.01 | defactinib -0.142 | rucaparib 0.031 | [9] -0.033 | encorafenib 0.026 | [10] 0.043

DDB1 (UniProt Q16531)
Sequence of UniProt Q16531 (Q16531 whole entry, looked up): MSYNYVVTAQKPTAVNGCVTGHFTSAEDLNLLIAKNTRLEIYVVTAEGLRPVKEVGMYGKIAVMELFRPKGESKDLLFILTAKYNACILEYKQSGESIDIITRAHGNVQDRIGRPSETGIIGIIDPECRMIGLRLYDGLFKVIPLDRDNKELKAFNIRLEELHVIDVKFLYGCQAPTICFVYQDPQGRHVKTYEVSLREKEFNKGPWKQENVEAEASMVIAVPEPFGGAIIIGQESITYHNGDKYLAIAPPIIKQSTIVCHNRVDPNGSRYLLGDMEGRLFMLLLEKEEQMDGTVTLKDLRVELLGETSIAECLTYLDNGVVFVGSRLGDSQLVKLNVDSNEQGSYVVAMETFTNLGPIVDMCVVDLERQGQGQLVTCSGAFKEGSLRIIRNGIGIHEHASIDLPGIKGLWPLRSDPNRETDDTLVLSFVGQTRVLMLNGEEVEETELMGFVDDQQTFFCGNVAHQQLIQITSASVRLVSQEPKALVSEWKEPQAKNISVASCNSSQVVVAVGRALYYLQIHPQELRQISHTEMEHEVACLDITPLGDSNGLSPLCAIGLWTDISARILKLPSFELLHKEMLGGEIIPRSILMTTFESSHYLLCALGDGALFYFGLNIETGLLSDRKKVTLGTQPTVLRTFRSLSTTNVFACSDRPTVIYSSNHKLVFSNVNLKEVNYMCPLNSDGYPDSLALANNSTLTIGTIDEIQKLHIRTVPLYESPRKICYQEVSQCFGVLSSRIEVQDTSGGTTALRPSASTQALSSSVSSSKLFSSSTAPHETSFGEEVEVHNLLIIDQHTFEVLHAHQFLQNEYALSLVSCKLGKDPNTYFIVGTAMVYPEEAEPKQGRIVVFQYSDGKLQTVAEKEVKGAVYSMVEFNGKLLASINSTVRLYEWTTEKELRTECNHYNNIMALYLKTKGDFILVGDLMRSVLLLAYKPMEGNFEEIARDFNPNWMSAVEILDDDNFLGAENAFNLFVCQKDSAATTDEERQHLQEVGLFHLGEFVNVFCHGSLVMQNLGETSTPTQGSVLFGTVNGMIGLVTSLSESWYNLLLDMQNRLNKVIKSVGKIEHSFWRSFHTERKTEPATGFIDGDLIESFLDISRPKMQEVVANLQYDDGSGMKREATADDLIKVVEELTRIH
inactive: [1] 0.045 | volasertib 0.036 | [2] -0.032 | epoxomicin -0.024 | [3] 0.021 | [4] 0.009 | [5] -0.005 | rosiglitazone -0.01 | [6] -0.028 | [7] 0 | saracatinib 0.04 | sotrastaurin 0.04 | alvocidib 0.004 | Tubastatin A -0.025 | [8] 0.001 | defactinib 0.002 | rucaparib -0.033 | [9] -0.035 | encorafenib 0.003 | [10] 0

EMD (UniProt P50402)
active: volasertib -0.273
inactive: [1] -0.127 | [2] 0 | epoxomicin -0.065 | [3] -0.004 | [4] 0 | [5] -0.018 | rosiglitazone -0.054 | [6] 0.003 | [7] -0.078 | saracatinib 0.011 | sotrastaurin 0.063 | alvocidib -0.043 | Tubastatin A -0.028 | [8] -0.046 | defactinib -0.027 | rucaparib 0.008 | [9] -0.064 | encorafenib -0.056 | [10] 0.032

ESS2 (UniProt Q96DF8)
Sequence of UniProt Q96DF8 (Q96DF8 whole entry, looked up): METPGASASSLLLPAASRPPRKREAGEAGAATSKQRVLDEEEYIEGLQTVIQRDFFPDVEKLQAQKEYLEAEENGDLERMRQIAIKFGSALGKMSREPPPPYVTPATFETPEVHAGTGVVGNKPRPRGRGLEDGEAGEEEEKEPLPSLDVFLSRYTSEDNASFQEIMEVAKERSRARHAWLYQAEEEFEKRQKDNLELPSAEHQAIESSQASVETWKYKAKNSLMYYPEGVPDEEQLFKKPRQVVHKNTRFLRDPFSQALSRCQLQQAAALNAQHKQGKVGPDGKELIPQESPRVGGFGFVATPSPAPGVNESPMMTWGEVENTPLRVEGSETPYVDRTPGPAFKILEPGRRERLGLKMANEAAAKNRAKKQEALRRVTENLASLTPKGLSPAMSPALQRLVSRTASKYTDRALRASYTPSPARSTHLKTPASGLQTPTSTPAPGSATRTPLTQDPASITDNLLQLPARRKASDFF
active: volasertib -0.245
inactive: [1] -0.025 | [2] -0.077 | epoxomicin -0.012 | [3] 0.026 | [4] 0.036 | [5] -0.032 | rosiglitazone -0.008 | [6] 0.024 | [7] -0.012 | saracatinib 0.041 | sotrastaurin -0.025 | alvocidib 0.113 | Tubastatin A -0.055 | [8] -0.038 | defactinib 0 | rucaparib -0.013 | [9] -0.142 | encorafenib -0.012 | [10] 0.01

DIAPH1 (UniProt O60610)
Sequence of UniProt O60610 (O60610 whole entry, looked up): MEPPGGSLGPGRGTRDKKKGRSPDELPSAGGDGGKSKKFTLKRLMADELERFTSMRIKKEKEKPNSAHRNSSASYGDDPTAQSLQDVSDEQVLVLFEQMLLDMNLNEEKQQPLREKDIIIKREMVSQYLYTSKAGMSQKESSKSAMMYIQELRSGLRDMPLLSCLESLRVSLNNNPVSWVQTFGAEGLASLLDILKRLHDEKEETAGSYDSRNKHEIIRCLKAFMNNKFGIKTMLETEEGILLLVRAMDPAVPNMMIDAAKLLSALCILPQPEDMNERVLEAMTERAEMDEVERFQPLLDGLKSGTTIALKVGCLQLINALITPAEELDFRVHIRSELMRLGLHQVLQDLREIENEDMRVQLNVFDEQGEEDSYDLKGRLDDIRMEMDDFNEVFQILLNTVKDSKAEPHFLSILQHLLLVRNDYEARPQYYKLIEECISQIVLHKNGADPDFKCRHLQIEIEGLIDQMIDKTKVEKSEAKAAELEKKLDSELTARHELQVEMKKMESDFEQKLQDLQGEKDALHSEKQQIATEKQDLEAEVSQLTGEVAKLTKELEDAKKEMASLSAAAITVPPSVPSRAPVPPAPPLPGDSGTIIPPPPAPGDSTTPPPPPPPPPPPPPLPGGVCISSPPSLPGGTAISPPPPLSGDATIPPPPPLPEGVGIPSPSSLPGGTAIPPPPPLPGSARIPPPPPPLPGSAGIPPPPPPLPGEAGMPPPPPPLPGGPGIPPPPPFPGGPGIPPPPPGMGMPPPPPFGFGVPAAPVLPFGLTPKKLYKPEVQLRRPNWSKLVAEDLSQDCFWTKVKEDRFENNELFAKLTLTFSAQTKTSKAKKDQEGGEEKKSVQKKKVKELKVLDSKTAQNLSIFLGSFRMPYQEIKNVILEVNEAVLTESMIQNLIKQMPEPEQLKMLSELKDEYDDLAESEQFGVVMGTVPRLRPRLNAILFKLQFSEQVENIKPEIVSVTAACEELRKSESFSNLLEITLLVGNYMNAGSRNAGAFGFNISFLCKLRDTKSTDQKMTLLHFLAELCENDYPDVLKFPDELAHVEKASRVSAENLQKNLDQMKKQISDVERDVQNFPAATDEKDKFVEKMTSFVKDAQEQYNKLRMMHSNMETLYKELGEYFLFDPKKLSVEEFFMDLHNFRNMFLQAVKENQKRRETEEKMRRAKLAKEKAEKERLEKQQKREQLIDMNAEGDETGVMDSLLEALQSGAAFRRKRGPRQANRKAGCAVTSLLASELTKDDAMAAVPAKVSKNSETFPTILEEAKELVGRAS
inactive: [1] 0.012 | volasertib -0.211 | [2] 0.09 | epoxomicin -0.004 | [3] -0.061 | [4] 0.055 | [5] 0.053 | rosiglitazone 0.047 | [6] 0.168 | [7] -0.012 | saracatinib -0.104 | sotrastaurin -0.276 | alvocidib 0.132 | Tubastatin A 0.086 | [8] 0.044 | defactinib -0.039 | rucaparib 0.219 | [9] 0.125 | encorafenib 0.215 | [10] -0.12

EXOC7 (UniProt Q9UPT5)
inactive: [1] -0.156 | [2] 0.09 | epoxomicin 0.048 | [3] -0.091 | [4] 0.015 | [5] 0.006 | rosiglitazone 0.048 | [6] 0.033 | saracatinib 0.024 | sotrastaurin -0.218 | alvocidib -0.039 | Tubastatin A 0.029 | [8] -0.04 | defactinib -0.06 | rucaparib -0.01 | [9] -0.077 | encorafenib 0.006 | [10] -0.047
active: volasertib -0.619 | [7] -0.317

DTNBP1 (UniProt Q96EV8)
inactive: [1] -0.017 | volasertib 0.009 | [2] -0.002 | epoxomicin 0.048 | [3] 0.026 | [4] -0.086 | [5] -0.009 | rosiglitazone 0.016 | [6] -0.028 | [7] 0.01 | saracatinib -0.072 | sotrastaurin 0.026 | alvocidib -0.041 | Tubastatin A 0.023 | [8] 0 | defactinib -0.054 | rucaparib -0.015 | [9] 0.005 | encorafenib 0.014 | [10] 0.054

DTYMK (UniProt P23919)
Sequence of UniProt P23919 (P23919 whole entry, looked up): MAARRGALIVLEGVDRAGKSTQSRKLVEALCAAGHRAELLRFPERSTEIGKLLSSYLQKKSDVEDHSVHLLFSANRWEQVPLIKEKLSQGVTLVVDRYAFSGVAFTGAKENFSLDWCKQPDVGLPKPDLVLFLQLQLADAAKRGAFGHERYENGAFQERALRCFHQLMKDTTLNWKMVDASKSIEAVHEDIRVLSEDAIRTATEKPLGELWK
inactive: [1] 0.044 | volasertib 0.171 | [2] -0.03 | epoxomicin 0.039 | [3] -0.053 | [5] 0.01 | rosiglitazone 0.056 | [6] -0.04 | [7] -0.037 | saracatinib -0.02 | sotrastaurin 0.06 | alvocidib 0 | Tubastatin A -0.022 | [8] -0.062 | defactinib 0.004 | rucaparib -0.044 | [9] 0.003 | encorafenib 0.005 | [10] 0.013
active: [4] -0.245

EIF4E isoform 2 (UniProt P06730)
Sequence of UniProt P06730 (P06730 whole entry, looked up): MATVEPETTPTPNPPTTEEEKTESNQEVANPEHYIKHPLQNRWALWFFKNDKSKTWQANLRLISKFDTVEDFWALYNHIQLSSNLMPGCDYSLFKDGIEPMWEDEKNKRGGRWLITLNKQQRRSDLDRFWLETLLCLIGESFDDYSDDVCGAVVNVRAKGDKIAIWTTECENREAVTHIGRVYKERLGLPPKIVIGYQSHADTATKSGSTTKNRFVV
inactive: [1] -0.012 | volasertib -0.044 | [2] 0.021 | epoxomicin 0.053 | [3] -0.01 | [4] -0.061 | [5] 0.036 | rosiglitazone -0.017 | [6] -0.146 | [7] 0.199 | saracatinib 0.04 | sotrastaurin 0.189 | alvocidib -0.027 | Tubastatin A -0.085 | [8] 0 | defactinib -0.012 | rucaparib 0.008 | [9] 0.133 | encorafenib -0.023 | [10] -0.072

DBN1 isoform 3 (UniProt Q16643)
Sequence of UniProt Q16643 (Q16643 whole entry, looked up): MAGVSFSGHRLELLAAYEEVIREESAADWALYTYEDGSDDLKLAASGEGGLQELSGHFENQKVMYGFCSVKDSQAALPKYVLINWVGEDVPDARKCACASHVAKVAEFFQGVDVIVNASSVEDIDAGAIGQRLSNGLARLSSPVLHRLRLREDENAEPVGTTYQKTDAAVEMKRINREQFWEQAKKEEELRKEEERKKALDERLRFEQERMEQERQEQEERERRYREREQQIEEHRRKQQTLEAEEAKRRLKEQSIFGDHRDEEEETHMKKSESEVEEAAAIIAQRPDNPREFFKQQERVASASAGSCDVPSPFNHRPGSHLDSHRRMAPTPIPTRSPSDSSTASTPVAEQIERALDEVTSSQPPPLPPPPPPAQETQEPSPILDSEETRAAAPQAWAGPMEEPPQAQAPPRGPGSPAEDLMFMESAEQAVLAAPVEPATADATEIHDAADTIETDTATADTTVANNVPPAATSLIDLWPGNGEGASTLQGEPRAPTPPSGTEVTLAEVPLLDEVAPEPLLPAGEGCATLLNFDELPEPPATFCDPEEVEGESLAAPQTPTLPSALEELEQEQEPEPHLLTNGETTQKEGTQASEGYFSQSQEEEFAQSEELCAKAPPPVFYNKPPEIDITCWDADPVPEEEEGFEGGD
inactive: [1] 0.026 | volasertib -0.189 | [2] 0.089 | epoxomicin -0.014 | [3] 0.017 | [4] 0.087 | [5] -0.047 | rosiglitazone -0.021 | [6] 0.05 | [7] -0.011 | saracatinib 0.121 | sotrastaurin 0.001 | alvocidib -0.044 | Tubastatin A -0.094 | [8] -0.042 | defactinib -0.06 | rucaparib 0.041 | [9] -0.011 | encorafenib 0.097 | [10] -0.033

EEF1D isoform 2 (UniProt P29692)
Sequence of UniProt P29692 (P29692 whole entry, looked up): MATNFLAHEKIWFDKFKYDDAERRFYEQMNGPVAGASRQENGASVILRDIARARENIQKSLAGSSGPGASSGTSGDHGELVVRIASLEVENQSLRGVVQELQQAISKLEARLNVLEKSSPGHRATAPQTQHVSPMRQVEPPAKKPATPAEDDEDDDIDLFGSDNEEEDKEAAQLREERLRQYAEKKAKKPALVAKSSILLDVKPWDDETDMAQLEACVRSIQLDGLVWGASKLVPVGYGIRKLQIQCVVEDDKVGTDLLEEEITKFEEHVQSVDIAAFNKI
inactive: [1] -0.089 | [2] -0.001 | epoxomicin 0.008 | [3] -0.031 | [4] 0.05 | [5] -0.022 | rosiglitazone 0.019 | [6] 0.015 | [7] -0.039 | saracatinib -0.04 | sotrastaurin -0.03 | alvocidib 0 | Tubastatin A 0.001 | [8] 0.107 | defactinib -0.011 | rucaparib 0.053 | [9] 0.017 | encorafenib 0.078 | [10] -0.013
active: volasertib -0.336

DHX40 (UniProt Q8IX18)
Sequence of UniProt Q8IX18 (Q8IX18 whole entry, looked up): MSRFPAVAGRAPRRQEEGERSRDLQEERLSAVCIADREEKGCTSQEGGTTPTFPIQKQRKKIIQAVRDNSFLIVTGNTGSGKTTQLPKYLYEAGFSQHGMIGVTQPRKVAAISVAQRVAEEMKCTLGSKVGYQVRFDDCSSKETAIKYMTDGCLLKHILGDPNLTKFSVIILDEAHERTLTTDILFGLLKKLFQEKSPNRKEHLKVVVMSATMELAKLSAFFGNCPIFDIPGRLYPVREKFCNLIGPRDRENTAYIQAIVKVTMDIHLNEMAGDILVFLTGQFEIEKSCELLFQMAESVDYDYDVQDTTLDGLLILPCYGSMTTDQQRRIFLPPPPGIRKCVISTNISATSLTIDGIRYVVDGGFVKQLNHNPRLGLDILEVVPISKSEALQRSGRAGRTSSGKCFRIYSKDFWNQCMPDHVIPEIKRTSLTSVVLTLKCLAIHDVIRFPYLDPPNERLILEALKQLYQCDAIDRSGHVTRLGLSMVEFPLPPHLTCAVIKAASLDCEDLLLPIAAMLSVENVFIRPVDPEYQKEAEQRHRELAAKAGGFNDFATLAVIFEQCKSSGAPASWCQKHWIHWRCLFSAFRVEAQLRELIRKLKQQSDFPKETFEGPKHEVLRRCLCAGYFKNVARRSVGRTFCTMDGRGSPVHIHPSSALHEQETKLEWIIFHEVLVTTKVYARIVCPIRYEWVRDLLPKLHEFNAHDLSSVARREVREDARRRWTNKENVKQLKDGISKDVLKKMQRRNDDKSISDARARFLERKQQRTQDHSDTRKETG
inactive: [1] -0.006 | volasertib -0.236 | [2] 0.188 | epoxomicin -0.037 | [3] -0.074 | [4] -0.013 | [5] 0.026 | rosiglitazone 0.166 | [6] -0.076 | [7] -0.029 | saracatinib 0.069 | sotrastaurin -0.025 | alvocidib -0.052 | Tubastatin A 0.053 | [8] -0.043 | defactinib -0.163 | rucaparib 0.087 | [9] 0.013 | encorafenib 0.068 | [10] -0.039

DCUN1D1 (UniProt Q96GG9)
inactive: [1] -0.1 | [2] 0.018 | epoxomicin 0.048 | [3] -0.006 | [4] -0.061 | [5] 0.03 | rosiglitazone 0.013 | [6] -0.056 | [7] -0.178 | saracatinib 0.032 | sotrastaurin -0.001 | alvocidib -0.067 | Tubastatin A -0.009 | [8] 0.007 | defactinib -0.033 | rucaparib -0.026 | [9] -0.02 | encorafenib 0.014 | [10] -0.011
active: volasertib -0.276
